Activity calls are given as the source filed them. Rule for the calls: active = hit-call score of the fitted dose curve at least 0.9, where 1 is the maximum; inactive = score below 0.9.
What was measured:
[1] = ATG_E_Box_CIS: Attagene CIS-FACTORIAL HepG2 Assay for human Enhancer Box (E-box) (AID 2282936); details: HepG2 E-box cis-reporter transcription, actives raise or lower the signal
How it was run: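 HepG2 cells transiently transfected with multiplexed cis-element reporter units, dosed 24 h; reporter mRNA quantified by RT-PCR, 6-FAM labelling, HpaI digestion and capillary electrophoresis. E-box (USF1) signal fitted bidirectionally vs DMSO.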

[2] = ATG_M_61_CIS: Attagene CIS-FACTORIAL HepG2 Assay for M61 Transcription Factor (Internal Marker) (AID 2282937); details: HepG2 Attagene CIS-FACTORIAL M61 internal marker reporter; actives raise or lower the signal
How it was run: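 This endpoint serves as an internal background control within a multiplexed HepG2 cis-reporter panel. Cells are exposed for 24 h; reporter mRNA is amplified, fluorescently labelled and sized by capillary electrophoresis, with DMSO as negative control.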

[3] = ATG_EGR_CIS: Attagene CIS-FACTORIAL HepG2 Assay for human Early Growth Response 1 (EGR1) (AID 2282938); details: HepG2 Attagene CIS-FACTORIAL EGR reporter mRNA; actives raise or lower the signal
How it was run: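 HepG2, transient MRTU transfection (cis promoters), 24 h compound. RNA → RT (oligo-dT) → PCR → 6-FAM labelling → HpaI cut → CE fluorescence. Bidirectional fit, DMSO baseline.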

[4] = ATG_M_19_CIS: Attagene CIS-FACTORIAL HepG2 Assay for M19 Transcription Factor (Internal Marker) (AID 2282939); details: HepG2 Attagene CIS-FACTORIAL M19 internal marker reporter; actives raise or lower the signal
How it was run: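 Internal marker readout, fitted in both directions against DMSO, from HepG2 cells carrying transfected cis-element reporter constructs; RT-PCR and capillary electrophoresis of reporter mRNA after 24 h exposure.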

[5] = ATG_Ets_CIS: Attagene CIS-FACTORIAL HepG2 Assay for human Erythroblast Transformation Specific (ETS) (AID 2282941); details: HepG2 ETS cis-reporter transcription, actives raise or lower the signal
How it was run: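 Human HepG2 hepatoma cells were transiently transfected with promoter-driven reporter constructs and treated for 24 hours. Reporter transcripts were quantified by RT-PCR with fluorescent primer extension; bidirectional curve fitting used DMSO as reference.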

[6] = target: Hepatocyte nuclear factor 3-beta (Homo sapiens) (UniProt Q9Y261); assay: ATG_FoxA2_CIS: Attagene CIS-FACTORIAL HepG2 Assay for human Forkhead box A2 (FOXA2) (AID 2282942); details: HepG2 cis-reporter transcription factor activity, 24 h; actives raise or lower the signal
How it was run: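 Cells: HepG2, transient multiplex reporter transfection. Exposure 24 h. Detection: reporter-specific RT-PCR, fluorescent labelling, restriction digest, capillary electrophoresis. Analysis: bidirectional curve fit, DMSO as negative control.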

[7] = ATG_FoxO_CIS: Attagene CIS-FACTORIAL HepG2 Assay for human Forkhead box O (FoxO) (AID 2282943); details: HepG2 Attagene cis-reporter, FoxO element, mRNA; actives raise or lower the signal
How it was run: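 HepG2 cells transiently transfected with cis-element-driven reporter units report endogenous FoxO activity. After 24 h chemical exposure, reporter mRNA quantified by RT-PCR, fluorescent labeling, HpaI digestion and capillary electrophoresis; bidirectional fit versus DMSO.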

[8] = ATG_GATA_CIS: Attagene CIS-FACTORIAL HepG2 Assay for human GATA Binding Protein (AID 2282944); details: HepG2 GATA cis-element reporter, Attagene multiplex mRNA; actives raise or lower the signal
How it was run: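 Reporter transcripts from a GATA cis-regulated unit, among multiplexed reporters in transfected HepG2 cells, were measured by RT-PCR with capillary electrophoresis after 24 h dosing. Induction or loss scored relative to DMSO.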

[9] = ATG_GLI_CIS: Attagene CIS-FACTORIAL HepG2 Assay for human Zinc Finger Protein GLI1 (AID 2282945); details: HepG2, Attagene cis-factorial reporter mRNA, GLI element; actives raise or lower the signal
How it was run: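 Transiently transfected HepG2 cells report endogenous transcription factor activity via cis-element-driven reporter units. After 24 h compound exposure, reporter mRNA was measured by RT-PCR with capillary electrophoresis; bidirectional fitting against DMSO baseline.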

[10] = target: Bile acid receptor (Homo sapiens) (UniProt Q96RI1); assay: ATG_IR1_CIS: Attagene CIS-FACTORIAL HepG2 Assay for human Nuclear Receptor Subfamily 1 Group H Member 4 (NR1H4), IR1 submotif (AID 2282946); details: IR1 reporter transcription, actives raise or lower the signal
How it was run: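 HepG2 cells transiently transfected with multiple cis-promoter-driven reporter units to measure endogenous transcription factor activity; 24 h exposure. Reporter mRNA read by RT-PCR, FAM labelling, HpaI digestion and capillary electrophoresis. Bidirectional fit versus DMSO.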

[11] = ATG_ISRE_CIS: Attagene CIS-FACTORIAL HepG2 Assay for human Interferon Regulatory Factor 1 (IRF1) binding to an Interferon-Stimulated Response Element (ISRE) (AID 2282948); details: HepG2 ISRE cis-reporter (Attagene), mRNA transcription readout; actives raise or lower the signal
How it was run: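 Cell-based cis-reporter assay; HepG2; 24 h exposure; reporter mRNA by RT-PCR plus capillary electrophoresis fluorescence; activity in either direction scored relative to DMSO.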

[12] = ATG_M_32_CIS: Attagene CIS-FACTORIAL HepG2 Assay for M32 Transcription Factor (Internal Marker) (AID 2282949); details: HepG2 Attagene cis-factorial M32 reporter, mRNA; actives raise or lower the signal;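 note: background control marker of the multiplexed CIS panel rather than a real target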
How it was run: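 Fluorescent capillary electrophoresis peaks of HpaI-digested, FAM-labelled RT-PCR reporter products give the signal. Source: transiently transfected human liver HepG2 cells, 24 h after chemical dosing; bidirectional fitting against DMSO.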

[13] = ATG_M_06_CIS: Attagene CIS-FACTORIAL HepG2 Assay for M06 Transcription Factor (Internal Marker) (AID 2282950); details: HepG2 Attagene CIS-FACTORIAL M06 internal marker reporter; actives raise or lower the signal
How it was run: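 Serves as a background control readout. Transfected HepG2 exposed to compounds for 24 h, then reporter transcripts quantified by fluorescent RT-PCR and capillary electrophoresis. Both directions fitted against DMSO baseline.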

[14] = target: Hypoxia-inducible factor 1-alpha (Homo sapiens) (UniProt Q16665); assay: ATG_HIF1a_CIS: Attagene CIS-FACTORIAL HepG2 Assay for human Hypoxia Inducible Factor 1 (HIF1A) (AID 2282951); details: HepG2 Attagene cis-factorial HIF1a reporter transcription; actives raise or lower the signal
How it was run: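 HepG2, transient cis-reporter library, 24 h dosing. RNA → RT (oligo dT) → PCR → 6-FAM primer extension → HpaI → CE. Bidirectional curve fit vs DMSO.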

[15] = target: Hepatocyte nuclear factor 6 (Homo sapiens) (UniProt Q9UBC0); assay: ATG_HNF6_CIS: Attagene CIS-FACTORIAL HepG2 Assay for human Hepatocyte Nuclear Factor 6 (HNF6) (AID 2282952); details: HepG2 Attagene cis-factorial HNF6 reporter transcription; actives raise or lower the signal
How it was run: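 Reporter mRNA induction or loss in HepG2 after 24 h exposure; transient cis-MRTU transfection; fragments quantified by capillary electrophoresis; bidirectional analysis, DMSO as negative control.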

[16] = target: Heat shock factor protein 1 (Homo sapiens) (UniProt Q00613); assay: ATG_HSE_CIS: Attagene CIS-FACTORIAL HepG2 Assay for human Heat Shock Transcription Factor 1 (HSE) (AID 2282953); details: HepG2 HSE cis-reporter, Attagene RNA transcription; actives raise or lower the signal
How it was run: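 Endogenous transcription factor activity in transiently transfected HepG2, read as reporter mRNA by RT-PCR with fluorescent capillary electrophoresis after 24 h. Gain or loss of signal fitted versus DMSO baseline.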

[17] = ATG_MRE_CIS: Attagene CIS-FACTORIAL HepG2 Assay for human Metal Responsive Element (MRE) (AID 2282954); details: HepG2 MRE cis-reporter transcription, Attagene multiplex; actives raise or lower the signal
How it was run: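 HepG2 cells transiently transfected with cis-element-driven reporter units; mRNA measured 24 h after dosing. Reporter transcripts quantified by RT-PCR, FAM labelling, HpaI digestion and capillary electrophoresis; bidirectional fit versus DMSO.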

[18] = ATG_PBREM_CIS: Attagene CIS-FACTORIAL HepG2 Assay for human Phenobarbital-responsive Enhancer Module (PBREM) (AID 2282955); details: HepG2 PBREM cis-reporter, Attagene multiplexed transcription; actives raise or lower the signal
How it was run: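 HepG2, transient MRTU transfection, 24 h dosing; RNA → oligo(dT) RT → PCR → 6-FAM extension → HpaI → CE. Bidirectional fit vs DMSO.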

Measured: AC50

Chain of Heat shock factor protein 1 (Homo sapiens) (Q00613 whole entry, looked up): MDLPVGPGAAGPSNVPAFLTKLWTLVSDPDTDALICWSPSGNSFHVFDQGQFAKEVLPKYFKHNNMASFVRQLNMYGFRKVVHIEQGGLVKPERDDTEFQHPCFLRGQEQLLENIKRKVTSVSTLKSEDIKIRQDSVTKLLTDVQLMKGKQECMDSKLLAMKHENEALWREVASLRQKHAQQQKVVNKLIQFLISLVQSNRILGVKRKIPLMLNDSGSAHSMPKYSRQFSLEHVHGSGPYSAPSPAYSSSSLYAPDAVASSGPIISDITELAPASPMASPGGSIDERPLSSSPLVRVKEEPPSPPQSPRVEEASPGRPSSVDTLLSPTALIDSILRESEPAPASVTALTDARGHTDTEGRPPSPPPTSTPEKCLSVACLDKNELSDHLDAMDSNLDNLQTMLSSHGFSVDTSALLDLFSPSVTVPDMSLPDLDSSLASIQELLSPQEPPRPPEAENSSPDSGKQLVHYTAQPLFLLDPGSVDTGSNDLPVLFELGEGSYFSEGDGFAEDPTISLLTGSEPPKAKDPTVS
Chain of Hepatocyte nuclear factor 6 (Homo sapiens) (Q9UBC0 whole entry, looked up, the tested form may be a part): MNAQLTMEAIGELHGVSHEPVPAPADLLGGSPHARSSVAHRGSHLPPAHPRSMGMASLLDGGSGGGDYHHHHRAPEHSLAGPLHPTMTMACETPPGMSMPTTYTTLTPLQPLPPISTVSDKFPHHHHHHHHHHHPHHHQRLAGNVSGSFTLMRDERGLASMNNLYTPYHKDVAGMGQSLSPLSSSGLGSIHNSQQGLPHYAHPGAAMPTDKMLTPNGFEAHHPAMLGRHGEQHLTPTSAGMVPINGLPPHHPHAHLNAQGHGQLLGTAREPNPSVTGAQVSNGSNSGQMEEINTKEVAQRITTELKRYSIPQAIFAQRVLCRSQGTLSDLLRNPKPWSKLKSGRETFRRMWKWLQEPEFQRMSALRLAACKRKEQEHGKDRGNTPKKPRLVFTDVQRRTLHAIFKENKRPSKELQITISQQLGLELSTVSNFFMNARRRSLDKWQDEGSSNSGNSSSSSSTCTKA
Chain of Hepatocyte nuclear factor 3-beta (Homo sapiens) (Q9Y261 whole entry, looked up): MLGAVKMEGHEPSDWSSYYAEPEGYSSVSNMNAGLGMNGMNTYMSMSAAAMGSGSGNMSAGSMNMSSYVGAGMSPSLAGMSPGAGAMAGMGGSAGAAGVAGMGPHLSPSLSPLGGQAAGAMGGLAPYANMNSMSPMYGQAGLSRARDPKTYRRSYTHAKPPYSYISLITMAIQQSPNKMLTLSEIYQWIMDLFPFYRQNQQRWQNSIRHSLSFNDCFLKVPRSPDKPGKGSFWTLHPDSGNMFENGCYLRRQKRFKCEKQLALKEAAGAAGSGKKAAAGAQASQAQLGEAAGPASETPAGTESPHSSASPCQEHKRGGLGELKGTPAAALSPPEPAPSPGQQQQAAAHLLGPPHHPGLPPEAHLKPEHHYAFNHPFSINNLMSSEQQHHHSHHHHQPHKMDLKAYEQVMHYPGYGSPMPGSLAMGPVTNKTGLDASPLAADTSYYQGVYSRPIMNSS
Chain of Bile acid receptor (Homo sapiens) (Q96RI1 whole entry, looked up): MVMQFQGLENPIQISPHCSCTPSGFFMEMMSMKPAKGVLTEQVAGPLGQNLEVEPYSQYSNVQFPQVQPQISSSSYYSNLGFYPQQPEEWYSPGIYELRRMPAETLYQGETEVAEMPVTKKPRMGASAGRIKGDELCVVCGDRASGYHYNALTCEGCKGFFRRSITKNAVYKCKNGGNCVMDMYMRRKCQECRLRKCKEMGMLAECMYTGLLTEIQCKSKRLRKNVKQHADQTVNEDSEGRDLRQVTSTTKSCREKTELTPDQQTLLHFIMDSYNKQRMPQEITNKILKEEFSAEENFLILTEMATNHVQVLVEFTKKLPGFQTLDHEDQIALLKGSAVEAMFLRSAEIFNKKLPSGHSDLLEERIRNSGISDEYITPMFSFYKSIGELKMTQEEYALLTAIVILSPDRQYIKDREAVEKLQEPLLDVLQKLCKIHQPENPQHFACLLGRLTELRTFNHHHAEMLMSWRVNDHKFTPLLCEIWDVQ
Chain of Hypoxia-inducible factor 1-alpha (Homo sapiens) (Q16665 whole entry, looked up): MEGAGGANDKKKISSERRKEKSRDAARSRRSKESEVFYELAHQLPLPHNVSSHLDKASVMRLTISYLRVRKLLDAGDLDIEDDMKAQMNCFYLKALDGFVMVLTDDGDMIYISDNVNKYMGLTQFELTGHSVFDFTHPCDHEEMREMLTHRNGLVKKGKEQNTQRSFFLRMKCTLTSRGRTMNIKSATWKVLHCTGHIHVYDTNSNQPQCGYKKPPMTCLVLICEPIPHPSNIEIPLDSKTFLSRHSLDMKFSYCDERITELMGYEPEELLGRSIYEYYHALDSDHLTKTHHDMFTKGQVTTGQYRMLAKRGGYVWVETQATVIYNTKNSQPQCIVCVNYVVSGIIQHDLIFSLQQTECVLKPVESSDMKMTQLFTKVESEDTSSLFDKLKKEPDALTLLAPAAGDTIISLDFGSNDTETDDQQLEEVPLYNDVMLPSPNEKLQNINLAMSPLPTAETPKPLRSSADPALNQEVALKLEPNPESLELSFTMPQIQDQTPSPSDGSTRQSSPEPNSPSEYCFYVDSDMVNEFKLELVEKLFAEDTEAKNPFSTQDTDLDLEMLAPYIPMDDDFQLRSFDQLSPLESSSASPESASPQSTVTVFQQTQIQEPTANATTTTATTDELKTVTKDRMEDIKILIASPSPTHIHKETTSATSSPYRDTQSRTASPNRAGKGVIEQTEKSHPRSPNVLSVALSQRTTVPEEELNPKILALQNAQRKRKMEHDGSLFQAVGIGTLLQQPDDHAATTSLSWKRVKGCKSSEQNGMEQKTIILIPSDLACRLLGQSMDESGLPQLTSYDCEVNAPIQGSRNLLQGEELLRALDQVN

CCCCCCC(=O)c1ccccc1
inactive: [1] | [2] | [3] | [4] | [5] | [6] | [7] | [8] | [9] | [10] | [11] | [12] | [13] | [14] | [15] | [16] | [17] | [18]

O=C1CCCC=CCCCCCCCCCC1
active: [11] 41.2 µM | [16] 63 µM
inactive: [1] | [2] | [3] | [4] | [5] | [6] | [7] | [8] | [9] | [10] | [12] | [13] | [14] | [15] | [17] | [18]

O=C(O)CCCCCCCCCCCC(=O)O
inactive: [1] | [2] | [3] | [4] | [5] | [6] | [7] | [8] | [9] | [10] | [11] | [13] | [14] | [15] | [16] | [17]

CC(=O)c1ccccn1
inactive: [1] | [2] | [3] | [4] | [5] | [6] | [7] | [8] | [9] | [10] | [11] | [12] | [13] | [14] | [15] | [16] | [17] | [18]

C[Si](C)(C)O[Si](C)(C)C
inactive: [1] | [2] | [3] | [4] | [5] | [6] | [7] | [8] | [9] | [10] | [11] | [12] | [13] | [14] | [15] | [16] | [17]

CCOC(=O)CCc1ccccc1
inactive: [1] | [2] | [3] | [4] | [5] | [6] | [7] | [8] | [9] | [10] | [11] | [12] | [13] | [14] | [15] | [16] | [17]

CC(=O)C(C)O (stereo not drawn)
inactive: [1] | [2] | [3] | [4] | [5] | [6] | [7] | [8] | [9] | [10] | [11] | [12] | [13] | [14] | [15] | [16] | [17] | [18]

CCCCCCOC(=O)CCC
inactive: [1] | [2] | [3] | [4] | [5] | [6] | [7] | [8] | [9] | [10] | [11] | [12] | [13] | [14] | [15] | [16] | [17]

O=C(O)CCCCCCCCC(=O)O
inactive: [1] | [2] | [3] | [4] | [5] | [6] | [7] | [8] | [9] | [10] | [11] | [12] | [13] | [14] | [15] | [16] | [17] | [18]

CC1CCC(C(C)C)C(O)C1 (stereo not drawn)
inactive: [1] | [2] | [3] | [4] | [5] | [6] | [7] | [8] | [9] | [10] | [11] | [12] | [13] | [14] | [15] | [17] | [18]

C[Si]1(C)O[Si](C)(C)O[Si](C)(C)O1
inactive: [1] | [2] | [3] | [4] | [5] | [6] | [7] | [8] | [9] | [10] | [11] | [13] | [14] | [15] | [16] | [17] | [18]

CCN(CCC#N)c1ccc(N=Nc2ccc([N+](=O)[O-])cc2)cc1
inactive: [1] | [2] | [3] | [4] | [5] | [6] | [7] | [8] | [9] | [10] | [11] | [13] | [14] | [15] | [16] | [17] | [18]

CCCCOC(=O)CCCCCCCC(=O)OCCCC
inactive: [1] | [2] | [3] | [4] | [5] | [6] | [7] | [8] | [9] | [10] | [11] | [12] | [13] | [14] | [16] | [17] | [18]

CC=CC=CCOC(=O)C(C)C
inactive: [1] | [2] | [3] | [4] | [5] | [6] | [7] | [8] | [9] | [10] | [12] | [13] | [14] | [15] | [16] | [17] | [18]
active: [11] 100 µM

— PubChem BioAssay (EPA / NIEHS)
